An excerpt weighted towards active compounds, which were near 4.6% of everything screened.
hcDAF12 agonist – activators of H. contortus DAF-12 nuclear receptor; 370,000 tested, 1.4% active; activation, % at 6.8 µM; AID 652067; HEK293 hcDAF-12 lit1-tk-luc reporter, luminescence; 0% DMSO, 100% Δ7-dafachronic acid;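 active = activation above the mean of all tested compounds plus 3 SD, cut at about 5.5% in these data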;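 note: 100% = response to 3 µM Δ7-dafachronic acid high control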
hgDAF12 agonist – agonists of H. glycines DAF-12 nuclear receptor | 370,000 tested, 1.8% active | HEK293 GAL4-hgDAF12 UAS-luciferase reporter, agonist luminescence; normalized to butyrate control | activation, % at 6.8 µM;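 active = activation above a cutoff set at the mean of all screened compounds plus 3 SD, cut at about 10% in these data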;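 note: 0% = DMSO wells and 100% = sodium butyrate wells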
DAX1 inh-1 – inhibitors of DAX1 repression of SF-1 activated StAR promoter; HEK293T StAR-luciferase reporter, SF-1/DAX-1 repression relief; inhibition, % at 6.8 µM; 370,000 tested, 1.1% active; AID 652010;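 active = inhibition above the mean over all tested compounds plus 3 SD, cut at about 3.6% in these data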;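 note: 0% = DAX-1 cells with DMSO and 100% = cells lacking DAX-1 with DMSO; higher inhibition means more luminescence from relief of DAX-1 repression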
DAX1 inh-2 – NR0B1 (DAX1) inhibition; HEK293 Gal4-DAX1 luciferase reporter, luminescence; inhibition, % at 6.75 µM; 340,000 tested, 0.99% active; AID 504766;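 active = inhibition above the mean over all tested compounds plus 3 SD, cut at about 4.2% in these data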;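 note: 0% = DAX1-transfected cells with DMSO and 100% = empty-vector control cells with DMSO; inhibition shows as a rise in luminescence from relieved DAX1 repression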
Wee1 stabilizer – blocks degradation of human Wee1 kinase; HeLa Luc-Wee1K328M stability, luciferase luminescence; 100% = proteasome inhibitor MG132 effect; reporter increase, % at 5 µM; 220,000 tested, 1.2% active; AID 1321;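 active = activation above the mean of all tested compounds plus 3 SD, set per screening run, cut at about 8.8% in these data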;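 note: cells exposed to compound for 20 h before luminescence read; 0% = DMSO alone and 100% = MG132 at 30 µM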
Target sequence (P30291 whole entry K328M): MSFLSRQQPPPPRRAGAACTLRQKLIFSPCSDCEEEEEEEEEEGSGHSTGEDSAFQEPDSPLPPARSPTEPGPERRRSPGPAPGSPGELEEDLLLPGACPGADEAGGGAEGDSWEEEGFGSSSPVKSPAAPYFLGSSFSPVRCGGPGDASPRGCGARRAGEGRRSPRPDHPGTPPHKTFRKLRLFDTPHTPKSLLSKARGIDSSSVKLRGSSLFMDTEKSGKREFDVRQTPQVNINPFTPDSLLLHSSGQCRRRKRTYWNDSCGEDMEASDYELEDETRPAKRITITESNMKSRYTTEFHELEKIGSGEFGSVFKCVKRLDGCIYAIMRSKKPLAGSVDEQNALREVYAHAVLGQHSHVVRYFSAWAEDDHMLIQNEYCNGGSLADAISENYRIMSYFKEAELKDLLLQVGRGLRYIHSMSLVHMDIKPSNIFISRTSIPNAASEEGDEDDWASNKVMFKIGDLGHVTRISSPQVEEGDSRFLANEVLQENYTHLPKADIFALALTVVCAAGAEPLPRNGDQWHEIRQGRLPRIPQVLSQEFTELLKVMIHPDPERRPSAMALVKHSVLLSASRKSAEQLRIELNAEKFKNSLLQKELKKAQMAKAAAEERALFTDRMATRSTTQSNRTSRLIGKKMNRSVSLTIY
ssDAF12 agonist – activates DAF-12 receptor from parasite S. stercoralis; activation, % at 6.8 µM; HEK293 ssDAF-12/GRIP1 lit1-tk-luc reporter, luminescence; % of 3 µM dafachronic acid response; 370,000 tested, 1% active;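 active = activation above the mean over all tested compounds plus 3 SD, cut at about 0.9% in these data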;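 note: 0% = DMSO-only wells and 100% = 3 µM delta7-dafachronic acid wells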
Numbers without * were called inactive; x = no result shown.

SMILES | hcDAF12 agonist | hgDAF12 agonist | DAX1 inh-1 | DAX1 inh-2 | Wee1 stabilizer | ssDAF12 agonist
Cc1csc(NC(=O)Cn2nc(C)c([N+](=O)[O-])c2C)n1 | 1 | 1 | 0 | 3 | 3 | 2.9*
C/C(=N\Nc1nc(C(C)(C)C)cs1)c1ccc(O)cc1 | 5.8* | 0 | 0 | -1 | x | 0
Cc1ccc(-c2csc(-c3ccncc3)n2)cc1 | 4 | 11* | 0 | 1 | 3 | -1
Nc1nc2ccccc2n1/N=C/c1ccc(Br)cc1 | 3 | 12* | 2 | 1 | 5 | 0
C=CCNC(=O)N1CCC(c2nc3ccc(Cl)cc3[nH]2)CC1 | 1 | -4 | 1 | x | x | -1
CC(=O)c1sc2nc(-c3cccs3)cc(C(F)(F)F)c2c1N | 6.3* | 2 | 0 | 0 | -4 | 0
CCc1ccc(C(=O)c2cncc(Br)c2)cc1 | 0 | 4 | 0 | 1 | -1 | -2
O=C(N/N=C/c1ccco1)c1ccncc1 | -1 | 1 | 1 | 2 | 15* | -1
Clc1ccccc1OCc1nnc(-c2ccccc2)o1 | 2 | 13* | 1 | 1 | 5 | -1
Cc1ccc(S(=O)(=O)N2c3ccccc3C[C@H]2CC=C(c2ccccc2)c2ccccc2)cc1 | 3 | 2 | x | x | x | -1
CC1(NC(=O)CCNC(=O)c2ccc(C(C)(C)C)cc2)CCS(=O)(=O)C1 (centres undefined) | -1 | -1 | -1 | 0 | x | -1
CC(=O)Oc1ccc(C(=O)Nc2ccccc2C(=O)Nc2cccc(C(=O)O)c2)cc1 | -1 | 1 | 0 | 5.4* | x | -1
CCOC(=O)Nc1nc2ccccc2s1 | 4 | 11* | 3 | 3 | 0 | 0
C=CCn1c(C)nc2c(sc3nc4c(cc32)COC(C)(C)C4)c1=O | 4 | 13* | 1 | 4.7* | 2 | 0
O=C(Cc1cccc2ccccc12)Nc1ccc(Br)cc1C(=O)O | -1 | 1 | 0 | 5.6* | x | -1
Brc1c(-c2ccc3c(c2)OCO3)nc2ncccn12 | 1 | 9 | 1 | 0 | 2 | -1
O=c1oc2ccccc2c(N2CCCCC2)c1[N+](=O)[O-] | 2 | -1 | 0 | 0 | 2 | -1
Cc1ccc(NC(=O)CNC(=O)Cc2cccc3ccccc23)c(O)c1 | 1 | 2 | -2 | -1 | x | 0
Cc1ccc(C2(c3noc(CN(C)Cc4cccnc4)n3)CCCC2)cc1 | -1 | 0 | 0 | 4.5* | 0 | -1
CCOc1ccc(S(=O)(=O)N2CCC(C(=O)Nc3ccccc3N3CCCC3)CC2)cc1 | -1 | 1 | 0 | 1 | x | -1
Cc1occc1C(=O)N/N=C/c1ccc(OCc2ccccc2)cc1 | 4 | 8 | 1 | 3 | 0 | -1
O=C(c1ccc(CSc2ccc(Cl)cc2)o1)N1CCOCC1 | -1 | 5 | 1 | x | x | -1
O=C(Nc1cccc(S(=O)(=O)NC2=NCCC2)c1)c1ccc(=O)[nH]c1 | 0 | -2 | 1 | 1 | x | -1
Cc1ccc(Nc2c(-c3ccc(C)o3)nc3cnccn23)cc1 | 2 | 12* | 2 | 2 | 1 | -1
COc1ccc(F)cc1-c1cc(NC(C)=O)c2ncc(-c3cccc(C(F)(F)F)c3)n2c1 | 0 | 1 | 1 | x | x | -1
SMILES | hcDAF12 agonist | hgDAF12 agonist | DAX1 inh-1 | DAX1 inh-2 | Wee1 stabilizer | ssDAF12 agonist
O=C(N/N=C/c1ccc(F)cc1)c1cc(-c2ccc3c(c2)OCO3)n[nH]1 | 1 | 2 | 0 | 4.6* | 2 | -1
CCOC(=O)N/N=C/C=C/c1ccccc1[N+](=O)[O-] | 0 | -2 | 0 | 1 | 9.2* | -1
O=C(Cn1cnc2ccccc2c1=O)N1CCN(c2ccc(F)cc2)CC1 | -2 | 1 | 0 | 0 | 1 | -1
COc1cc(N=Nc2ccccc2C(=O)O)ccc1O | -2 | -2 | 0 | -1 | 0 | -1
C/C(=N\NC(=O)COc1ccc(C)cc1C(C)C)c1ccc(-n2ccnc2)cc1 | -3 | 11* | 0 | 0 | 4 | -2
CCOC(=O)C1CCCN(C(=O)CSCc2ccccc2)C1 (centres undefined) | -1 | 4 | 1 | 3 | -2 | -1
CC(C)C(OC(=O)c1cc2c(s1)CCCCC2)C(=O)NC(N)=O (centres undefined) | 5.8* | -2 | 0 | 1 | 6 | -1
O=c1c(Cl)c(N2CCOCC2)cnn1-c1nc2ccccc2[nH]1 | 2 | 5 | 4.2* | 3 | 3 | -1
COc1cccc(-c2nc(CN3CCN(C(=O)c4ccco4)CC3)c(C)o2)c1OC | -1 | 5 | -1 | -1 | x | -1
NC(=O)C(=O)N/N=C/c1c[nH]c2ccc(Br)cc12 | 0 | 0 | 0 | 4.5* | -2 | 0
O=C(NC(=S)Nc1ccccc1N1CCCCC1)c1ccco1 | 1 | 0 | 0 | -2 | -2 | -1
O=C(CN1CCN(S(=O)(=O)c2ccccc2F)CC1)N1CCc2ccccc2C1 | 1 | -2 | 0 | 0 | x | -2
CC(C)[C@H](N)C(=O)N[C@@H](Cc1ccccc1)C(=O)N1CCC2CCN(S(=O)(=O)c3ccccc3)CC21 (some centres undefined) | -1 | 5 | 0 | x | x | -2
O=C(Nc1ccc(Nc2ccccc2)cc1)c1ccc(Cl)cc1Cl | -1 | 2 | -1 | x | x | -1
O=C(CNC(=O)c1cccs1)OCC(=O)c1ccc(Br)cc1 | 0 | 2 | 0 | -1 | 0 | -1
Cc1ccc2cc(C=O)c(N3CCOCC3)nc2c1C | -1 | 1 | 0 | 0 | x | -2
CC(=O)Nc1ccc(-c2cc(N)n(-c3ccccc3)n2)cc1 | 4 | 11* | 3.9* | 2 | 8 | -1
COC(=O)[C@@]1(Cc2ccc(F)cc2)[C@H]2c3cc(C(=O)N4CCCC4)n(Cc4ccc(C)o4)c3C[C@H]2CN1C(=O)c1ccccc1 | -2 | -2 | 0 | x | x | -1
CCOc1ccccc1NC(=S)N1CCC(NC(=O)C(C)(C)C)CC1 | 1 | 3 | -1 | 5.0* | 1 | -1
CSc1ccc(-c2nnn(Cc3ccccn3)n2)cc1 | 0 | 12* | 2 | 1 | -2 | 0
COc1cccc(-n2ccnc2SCC(=O)N2CCc3ccccc32)c1 | 0 | -2 | -1 | 0 | -2 | -2
O=C(CNC(=O)c1ccc(N2C(=O)c3ccccc3C2=O)cc1)OCC(=O)c1ccc(Cl)cc1 | -1 | -1 | 0 | -1 | -1 | 1.7*
CC(=O)c1ccc(NC(=O)c2ccc(C)c(S(=O)(=O)N3CCOCC3)c2)cc1 | -3 | 1 | -1 | -2 | x | -1
COc1cc2c(cc1OC)CN(C(=O)c1ccc(Cl)c(S(=O)(=O)N3CCCC3)c1)CC2 | -2 | -3 | -3 | -1 | x | -1
CC1CCCC(NC(=S)NC(=O)c2ccco2)C1C (centres undefined) | -1 | -3 | -1 | -2 | x | -2
